Records with an inconclusive call do not appear. A call without a number means that no potency is given here. Calls of active or inactive are those of the source. Calls come from the whole dose curve; as a rule, active = well fitted inhibition curve with a large enough effect; inconclusive = small, poorly fitted or top-dose-only effect; inactive = no such curve, though single readings can be large or run the other way.
The compounds below were run against Tumor susceptibility gene 101 protein (Homo sapiens) (UniProt Q99816) (assay: qHTS Assay for Iinhibitors of HIV-1 Budding by Blocking the Interaction of PTAP/TSG101: Hit Validation in TR assay). Conditions: Tsg101 binding domain + Texas Red-labeled PTAP peptide, fluorescence polarization, 20 min; series mostly up to 57.5 µM.
Chain of Tumor susceptibility gene 101 protein (Homo sapiens) (Q99816 whole entry, looked up, the tested form may be a part): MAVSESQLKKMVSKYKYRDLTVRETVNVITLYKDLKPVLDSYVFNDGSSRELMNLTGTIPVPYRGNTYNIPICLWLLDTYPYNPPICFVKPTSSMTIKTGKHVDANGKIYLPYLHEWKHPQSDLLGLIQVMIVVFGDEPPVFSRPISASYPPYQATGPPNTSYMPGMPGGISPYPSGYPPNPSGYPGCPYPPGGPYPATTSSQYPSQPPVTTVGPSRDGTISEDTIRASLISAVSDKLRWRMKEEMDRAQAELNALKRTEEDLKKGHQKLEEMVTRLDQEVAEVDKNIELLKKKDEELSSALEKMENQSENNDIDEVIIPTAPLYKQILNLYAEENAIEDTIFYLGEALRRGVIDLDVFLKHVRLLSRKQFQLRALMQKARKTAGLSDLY
Method in brief: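 Fluorescence polarization: Tsg101 binding domain (10 uM final) with Texas Red-labelled PTAP peptide (50 nM final) in HEPES pH 7.5, 0.15 M NaCl, Tween 20, EDTA, TCEP; 20 min binding at room temperature after compound addition.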
Potency is the fitted concentration of half-maximal effect.

Row | SMILES | Potency
1 | CN1C(=O)c2cccc3c(N)ccc(c23)C1=O | inactive
2 | CCOc1ccc(NC(=O)N(C2CCCCC2)C(C)c2ccncc2)cc1 (centres undefined) | inactive
3 | COc1ccc(-c2onc3ccc(C(C)=O)cc23)cc1 | inactive
4 | CCN1CCN(Cc2ccc(NC(=O)Nc3ccccc3OC)cc2)CC1 | inactive
5 | Cc1cc2c(cc1C)NC(c1c(C)n(C)n(-c3ccccc3)c1=O)C1=C(CC(C)(C)CC1=O)N2 (centres undefined) | inactive
6 | Nc1c(C(=O)c2cccs2)sc2nsc(SCCN3CCCCC3)c12 | inactive
7 | CC1=Nc2ccccc2/C1=C\c1nc(-c2ccc(F)cc2)oc1O | inactive
8 | CCc1ccc[n+](-c2[nH]c(=O)sc2/C=N/NC([S-])=Nc2ccccc2)c1 | inactive
9 | C/C(=N\NC(=O)CC#N)c1cc2ccc(O)cc2oc1=O | inactive
10 | CCCCn1c(=O)[nH]c2nc3cc(N)ccc3nc2c1=O | 11.6 µM (active)
11 | Oc1[nH]c2ccc(Br)cc2c1N=Nc1ccc(F)cc1 | inactive
12 | O=c1cc2oc3cc(O)c(O)cc3c(-c3ccccc3O)c-2cc1O | 16.3 µM (active)
13 | COc1ccc(C(=O)c2sc3nc(C)cc(-c4cccs4)c3c2N)cc1 | inactive
14 | Nc1cccc(N2C(=O)c3cccc4c(N)ccc(c34)C2=O)c1 | inactive
15 | COc1ccc(N=Nc2nc3cc(Br)c(Br)cc3n2C)c(OC)c1 | inactive
16 | Cc1cc(/C=C2\SC(=S)N(Cc3ccco3)C2=O)c(C)n1-c1cccnc1 | inactive
17 | O=c1oc2ccccc2nc1/C=C(\O)c1ccc(Br)cc1 | inactive
18 | N#Cc1ccsc1NC(=O)CSc1nncs1 | inactive
19 | O=C1NC(=S)/C(=C\c2ccc(-c3ccccc3Cl)o2)S1 | inactive
20 | CSC1=NSC2=NC(=O)/C(=C\c3coc4ccccc4c3=O)C(=N)N12 | inactive

Row | SMILES | Potency
21 | CCCN1C(=O)/C(=C\C=C2\N(CC)c3ccccc3C2(C)C)SC1=S | inactive
22 | O=C(CN1C(=O)c2ccccc2S1(=O)=O)Nc1ncc(Cl)cc1Cl | inactive
23 | O=C(c1ccccc1)[C@@H]1[C@@H]2C(=O)N(c3ccc(F)cc3)C(=O)[C@@H]2C2CCCN21 (some centres undefined) | inactive
24 | COc1ccc(OC)c(NC(=O)CCN2CC(C)CC(C)C2)c1 (centres undefined) | inactive
25 | CN(N=Nc1ccc([N+](=O)[O-])cc1)c1ccccc1 | inactive
26 | O=C(C1=NN(c2ccccc2)C2C(=O)N(c3cccc(Cl)c3)C(=O)C12)c1ccccc1 (centres undefined) | 29.1 µM (active)
27 | O=C(NCc1ccc(F)cc1)c1cccc2c1C(=O)c1ccc(N3CCC(Cc4ccccc4)CC3)cc1S2(=O)=O | inactive
28 | CC(=O)N/N=C/c1cc(C(C)C)cc(/C=N/NC(C)=O)c1O | inactive
29 | O=C(NCc1cccc(F)c1)c1cccc2c1C(=O)c1ccc(N3CCCC3)cc1S2(=O)=O | inactive
30 | Cc1nn(C)c(C)c1N1C(=O)c2cccc3c(N)ccc(c23)C1=O | inactive
31 | CCN(CC)C(=O)c1sc2nc(-c3cccs3)cc(-c3cccs3)c2c1N | inactive
32 | CCCCNc1ccc2c3c(cccc13)C(=O)N(CCCC)C2=O | inactive
33 | CN(C)c1ccc(/C=C(\C#N)C(=O)Nc2nc3c(s2)CCN(Cc2ccccc2)C3)cc1 | inactive
34 | Cc1cc(/C=C2\SC(=S)NC2=O)c(C)n1-c1ccccc1 | inactive
35 | COc1ccc(CCn2c(NN=C(C)C)nc3c2c(=O)[nH]c(=O)n3C)cc1 | inactive
36 | CCN(CC)S(=O)(=O)c1ccc(C(=O)/C=C/c2ccc(-c3ccc([N+](=O)[O-])cc3)o2)cc1 | inactive
37 | Cc1ccccc1-n1c(SCc2c(C)noc2C)nnc1-c1cccnc1 | inactive
38 | CCC(=O)Nc1ccc(NC(=O)C23CC4CC(CC(C4)C2)C3)cn1 | inactive
39 | CCN(CC)c1ccc2cc(NC(=O)CCC(=O)O)c(=O)oc2c1 | inactive

From PubChem BioAssay AID651599 (National Center for Advancing Translational Sciences (NCATS), 2012)
